This is a sample that favours compounds with a hit; in the whole collection about 1.2% have one here.
Mito fusion act: mitochondrial division inhibition or fusion activation | S. cerevisiae fusion-defective mutant growth rescue, CellTiterGlo 48 h | Potency, µM (top dose mostly 46.1 µM), usual class: activators | actives 0.23% (n = 320,000); also: nearly all actives have a fitted effect of over 45% in size
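Yeast fusion mutant, YPEG (non-fermentable carbon), compound, 48 h at 37C non-permissive; CellTiterGlo added, 10 min RT, luminescence read. Rescued growth = division inhibition.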
ERG-DNA inh: blocks human ERG Ets domain binding to DNA. P11308. fluorescence polarization, His-ERG Ets domain / labelled DNA. Potency, µM (doses to about 76.9 µM), actives largely listed as inhibitors. actives 0.028% (n = 370,000); active = well fitted inhibition curve with a large enough effect in the polarisation, with a control signal flat; inconclusive = small, poorly fitted or top-dose-only effect, or effect the other way, or a change in a side signal; inactive = no such curve, though single readings can be large or run the other way; the % refers to the polarisation;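 also: polarization taken with two DNA probes labelled with fluorescein and Texas red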
Target sequence (P11308 whole entry, looked up, the tested form may be a part): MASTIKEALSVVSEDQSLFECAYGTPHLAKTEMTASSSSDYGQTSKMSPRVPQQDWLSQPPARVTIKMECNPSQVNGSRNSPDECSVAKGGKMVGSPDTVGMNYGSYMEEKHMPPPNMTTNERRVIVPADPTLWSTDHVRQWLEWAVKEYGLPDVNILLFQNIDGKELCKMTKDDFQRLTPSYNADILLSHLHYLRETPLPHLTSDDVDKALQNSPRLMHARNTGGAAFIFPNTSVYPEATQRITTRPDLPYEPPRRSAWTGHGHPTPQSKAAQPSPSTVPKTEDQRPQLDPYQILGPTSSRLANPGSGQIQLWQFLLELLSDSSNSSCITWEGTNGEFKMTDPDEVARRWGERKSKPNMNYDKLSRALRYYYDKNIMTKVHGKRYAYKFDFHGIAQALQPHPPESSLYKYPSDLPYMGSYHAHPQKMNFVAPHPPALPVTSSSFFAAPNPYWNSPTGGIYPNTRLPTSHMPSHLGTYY
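His-tagged ERG Ets domain (1 uM in the protein solution; 300mM KCl, 50mM Tris-HCl, 1mM EDTA, 1mM DTT, pH 7.5) received compound, then a probe mix of 5 nM fluorescein-DNA and 100nM Texas-615-DNA. Fluorescence polarization was read for both dyes.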
B2AR arrestin: agonists driving beta-arrestin recruitment to human beta2-adrenergic receptor; AID 492947; actives 0.02% (n = 330,000); P07550; beta-arrestin recruitment to beta2AR, cell-based reporter; Potency, µM (top dose mostly 46.1 µM), actives largely listed as activators; also: nearly all actives have a fitted effect of over 65% in size
BRCA1 expr up: BRCA1 expression activation. MCF7-BRCA1-FFLuc reporter, luminescence, 48 h; response scale: scaled: vehicle 0%, 10 µM genistein 100%. Potency, µM (series often up to 46.1 µM), actives largely listed as activators. actives 1.1% (n = 380,000). AID 624202; also: nearly all actives have a fitted effect of over 80% in size
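First, MCF7-BRCA1-FFLuc cells (2000/well) attach for 2 h; next, compounds are pin-added and incubated 48 h at 37 °C; finally, luciferase reagent is added and luminescence read after 15 min.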
A number is an active result; – = inactive; ? = inconclusive; · = no result shown; ! = not active in a repeat. Unless noted, calls follow the shape of the dose curve; as a rule, active = well fitted curve in the direction sought with a large enough effect; inconclusive = small, poorly fitted or top-dose-only effect, or another doubt; inactive = no such curve, though single readings can be large; an effect the other way counts as inactive or inconclusive.

SMILES | Mito fusion act | ERG-DNA inh | B2AR arrestin | BRCA1 expr up
CCOC(=O)c1c(-c2ccc(C)o2)csc1NC(=O)CN1CCOCC1 | – | – | – | –
Cc1cc(S(=O)(=O)Nc2ccc3ccccc3c2)c(C)s1 | 17.8µM | – | – | –
CCn1cc(C(=O)N2CCN(c3cccc(Cl)c3)CC2)c(=O)c2cc(S(=O)(=O)N3CCC(C)CC3)ccc21 | · | – | · | –
COc1ccc(NC(=O)CCCC(=O)c2ccccc2)cc1OC | – | – | – | –
Cc1cc(C)cc(C(O)c2ncc(-c3ccc(Cl)cc3)[nH]2)c1 (stereo not drawn) | · | · | · | –
Fc1ccc(N2CCN(C(c3cccs3)c3nnnn3C3CCCC3)CC2)cc1 (stereo not drawn) | – | · | – | –
O=C(N/N=C/c1cc2c(cc1Br)OCO2)c1ccccn1 | – | – | – | 7.9µM
Cn1cnc2cc(NCc3ccc(Cl)cc3)ccc21 | – | – | – | 5µM
O=C(O)C1=CC(=C(c2ccc(O)c(C(=O)O)c2)c2ccc(O)c(C(=O)O)c2)C=CC1=O | 13µM | · | – | –
CCOC(=O)CSc1nc2cc(OC)c(OC)cc2c2nc(-c3ccccc3)nn12 | · | – | · | –
COc1cc(C(=O)Nc2ccc(OCc3cc(=O)n4cccc(C)c4n3)cc2)cc(OC)c1OC | · | – | · | ·
O=C(O)c1ccc(Cn2nnc3sc4c(c3c2=O)CCCC4)cc1 | – | – | – | 7.9µM
COc1ccc(NC(=O)CCCc2ccccc2)cc1OC | – | – | – | 11µM
CC(=O)NCCNC(=O)c1ccc2c(=O)n(CCc3ccccc3)c(=O)[nH]c2c1 | · | – | · | 4.5µM
O=C(Nc1cccc(C(=O)O)c1)/C(=C\c1ccc2c(c1)OCO2)NC(=O)c1ccc(Br)o1 | – | – | – | 8.9µM
Cc1ccc(NC(=O)C(=O)NCC(c2cccnc2)N2CCN(Cc3ccccc3)CC2)cc1Cl (stereo not drawn) | · | – | · | ·
COc1cc2c(cc1NC(=O)Cc1ccc(C)cc1)oc1ccccc12 | – | – | – | 7.9µM
Cc1ccccc1-n1c(SCC(=O)Nc2ccccc2Cl)nc2n[nH]c(C)c2c1=N | 11.2µM | – | – | –
Cc1cc(C)n(CC(O)Cn2c3ccccc3c3ccccc32)n1 (stereo not drawn) | 16µM | – | – | –
COCCCNC(=O)CSc1nc(-c2cccc(F)c2)[nH]c1-c1ccccc1 | · | – | · | ·
COc1cc(Cl)ccc1OCc1cc(C(=O)N(C)CCc2cnn(C)c2)no1 | – | – | – | 7.08µM
Nc1nc(CSC(=S)N2CCOCC2)nc(Nc2ccccc2)n1 | – | – | – | ?
Cc1ccc(NC(=O)COC(=O)C2=COCCO2)cc1 | – | – | – | –
CCOC(=O)c1cnc(SCc2cccc(C)c2)nc1N | – | – | – | 10µM
O=C(N/N=C/c1ccc2c(c1)OCO2)c1ccc(Br)o1 | – | – | – | 5.6µM
SMILES | Mito fusion act | ERG-DNA inh | B2AR arrestin | BRCA1 expr up
CCc1ccc2oc(C(=O)Nc3cc(Cl)ccc3OC)cc(=O)c2c1 | · | – | · | ·
O=C(OCc1ccccc1)c1ccc2c(c1)-c1ccccc1C2=O | – | – | – | 8.9µM
O=C(COc1ccc2ccccc2c1)N1CCCC1 | – | – | – | 11µM
CCOc1ccc(CNC(=O)c2cnc3sc(N4CCOCC4)nn3c2=O)cc1OC | · | – | · | ·
C#CCCCCCCCCC(=O)NCCCC | – | – | – | –
O=C(Nc1ccc(Br)cc1)Nc1ccccc1F | – | – | – | ?
COc1ccc(-c2nnc(SCc3ccccn3)n2C)cc1 | – | – | – | 13µM
Nc1c(-c2cccc(Cl)c2)cnn1-c1cccc(C(F)(F)F)c1 | – | – | – | –
CSc1ncc(-c2ccc(Cl)cc2)[nH]1 | – | – | – | 10µM
N/C(=N\OC(=O)c1ccccc1)c1cccnc1 | – | – | – | 11.2µM
CCC(=O)Nc1cccc(C(=O)OCc2cccc([N+](=O)[O-])c2)c1 | – | 7.1µM | – | –
CCCCc1ccc(NC(=O)C2CCCO2)cc1 (stereo not drawn) | – | – | – | 1.4µM
CCOc1ccc(NC(=S)NCCCn2ccnc2)cc1 | – | – | – | –
Cc1ccc(/C=N/NC(=O)c2ccccn2)o1 | – | – | – | 11µM
Cn1cccc1C(=O)C(=O)Nc1cccc(Cl)c1Cl | – | – | – | –
O=C(N/N=C/c1cc([N+](=O)[O-])ccc1O)c1ccc(COc2ccc3c(c2)CCC3)o1 | – | – | – | –
CCCCCc1nc(-c2nonc2N)no1 | – | – | – | –
Cc1cccc(N2CCN(C(=O)Cn3cnc4sc(C)c(S(=O)(=O)N5CCN(c6ncccn6)CC5)c4c3=O)CC2C)c1 (stereo not drawn) | · | – | · | –
COc1ccc(-n2c(=O)c3c4c(sc3n(Cc3ccc(F)cc3)c2=O)CN(C(C)=O)CC4)c(OC)c1 | · | – | · | –
COC(=O)/C(=C\C(=O)c1ccccc1)Nc1cccc(C(F)(F)F)c1 | – | – | – | 10µM
COc1ccccc1/C=N\NC(=O)c1ccc(COc2ccc(C)c(C)c2)o1 | · | – | · | 5.6µM
Cc1cc(NCCCN)nc(-c2ccccc2O)n1 | – | – | – | 3.5µM
CCCc1ccc2oc(C(=O)NCCc3nc(C(=O)OCC)cs3)c(C)c2c1 | – | – | – | –
N#Cc1ccccc1NC(=O)C(=O)NCC(c1cccnc1)N1CCc2ccccc21 (stereo not drawn) | · | – | · | ·
COc1ccccc1CC(=O)NCc1csc(-c2cccs2)n1 | – | – | – | 11.2µM
SMILES | Mito fusion act | ERG-DNA inh | B2AR arrestin | BRCA1 expr up
CCn1cc2c(n1)-c1c(oc(C(=O)Nc3ccc(Br)cc3F)c1C)CC2 | · | – | · | ·
Cc1ccc(C2CC(=O)Nc3c2ccc2ccccc32)cc1[N+](=O)[O-] (stereo not drawn) | 22µM | – | – | –
C(=NOCc1ccccc1)c1ccncc1 | · | – | · | –
CC1CCCCN1C(=O)COC(=O)c1n[nH]c2ccccc12 (stereo not drawn) | – | – | – | 10µM
S=C(Nc1ccc(Br)cc1)NC1CCCCC1 | ? | – | – | 10µM
Cc1cc(C)cc(NC(=O)NCc2noc3ccccc23)c1 | · | – | · | ·
Nn1c(SCc2c(F)cccc2F)nnc1-c1ccccn1 | – | – | – | 5.6µM
Cc1ccc(Cn2c(CNC(=O)c3ccccc3Br)nc3cccnc32)cc1 | · | – | · | ·
Clc1ccc(-c2cc(COc3ccccc3)on2)cc1 | – | – | – | 10µM
Cc1ccc(CNC(=O)Nc2ccccc2)cc1 | – | – | – | 3.5µM
Cc1ccc(-c2csc(NC(=O)c3cccc(S(=O)(=O)N4CCN(C)CC4)c3)n2)cc1 | – | – | – | –
O=C(CSc1nnc2sc3ccccc3n12)c1ccco1 | – | · | – | 12.6µM
CCN1C(=O)CC(N2CCN(c3ccc(C(=O)c4ccccc4)cc3)CC2)C1=O (stereo not drawn) | – | – | · | 11.2µM
Nc1nonc1-c1noc(N2CCCCC2)n1 | – | – | – | 10µM
S=C(Nc1ccc2c(c1)OCO2)N1CCN(Cc2ccco2)CC1 | – | – | – | 3.55µM
Cn1cccc1C(=O)C(=O)Nc1ccc(F)c(F)c1 | – | – | – | 5.6µM
CCOc1nc(Nc2ccccc2F)nc(OCC)n1 | – | – | – | –
Nc1nc(CSC(=S)N2CCCCC2)nc(Nc2ccccc2)n1 | – | – | – | 14µM
COc1ccccc1NC(=O)CN1C(=O)C(c2ccc(F)cc2)=NC12CCCCC2 | · | – | · | ·
CC1(OC(=O)C2CCCC2)C(=O)C=C2C=C(c3ccsc3)N(C(CO)CO)C=C2C1=O (stereo not drawn) | – | 28µM | – | –
CCCn1cnc2c(SCc3ccccc3F)nc(N)nc21 | · | – | · | 10µM
COC(=O)c1ccc(COc2ccc(/C=N/N3CCN(C)CC3)cc2)cc1 | – | – | – | ?
